Measurements from paper PMC7862700, “An all-to-all approach to the identification of sequence-specific readers for epigenetic DNA modifications on cytosine”.

Tests used:
Experiment in all cases: DAPPL (digital affinity profiling via proximity ligation, sequencing); 10 mM Tris-HCl pH 7.5, 50 mM NaCl, 1 mM DTT, 4% glycerol, room temperature, 30 min; GST-TFs on glutathione beads, 16-mer random dsDNA library, 0.1% formaldehyde crosslink after washing; high values mean tight binding
[1] = biological target: T1, FLI1 (Homo sapiens, UniProt Q01543 1-452); details: protein: recombinant; tags: N-terminal GST; dsDNA, one strand shown
T1 sequence: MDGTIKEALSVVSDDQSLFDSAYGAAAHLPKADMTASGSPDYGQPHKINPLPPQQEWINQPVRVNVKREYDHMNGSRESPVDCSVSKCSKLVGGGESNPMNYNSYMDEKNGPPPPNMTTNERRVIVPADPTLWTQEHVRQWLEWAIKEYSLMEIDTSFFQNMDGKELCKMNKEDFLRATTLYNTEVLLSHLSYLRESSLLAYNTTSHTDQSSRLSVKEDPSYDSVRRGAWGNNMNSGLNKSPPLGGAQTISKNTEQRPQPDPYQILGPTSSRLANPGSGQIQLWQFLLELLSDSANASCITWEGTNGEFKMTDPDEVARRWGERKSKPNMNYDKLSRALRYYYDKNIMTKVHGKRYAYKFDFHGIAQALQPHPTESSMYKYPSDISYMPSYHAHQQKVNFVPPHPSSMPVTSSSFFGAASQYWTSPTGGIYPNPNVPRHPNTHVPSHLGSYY
How it was run: (§1)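 Pools of DNA-barcoded human transcription factors, expressed in yeast as GST fusions on glutathione beads and combined with a tag-only sample, were incubated with 200 nmole of a 16-mer random double-stranded DNA library. Incubation took 30 min at room temperature in Tris/NaCl/DTT/glycerol buffer and was followed by washing, 0.1% formaldehyde crosslinking, proximity ligation (BsaI/T4 ligase, 1 h, 37 °C), PCR amplification and sequencing on an Illumina NextSeq500. Binding signal is the ratio of a hexamer's read frequency for a factor to its frequency for the tag-only sample.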

[2] = biological target: T2, ELK1 (Homo sapiens, UniProt P19419 1-428); details: protein: recombinant; tags: N-terminal GST; dsDNA, one strand shown
T2 sequence: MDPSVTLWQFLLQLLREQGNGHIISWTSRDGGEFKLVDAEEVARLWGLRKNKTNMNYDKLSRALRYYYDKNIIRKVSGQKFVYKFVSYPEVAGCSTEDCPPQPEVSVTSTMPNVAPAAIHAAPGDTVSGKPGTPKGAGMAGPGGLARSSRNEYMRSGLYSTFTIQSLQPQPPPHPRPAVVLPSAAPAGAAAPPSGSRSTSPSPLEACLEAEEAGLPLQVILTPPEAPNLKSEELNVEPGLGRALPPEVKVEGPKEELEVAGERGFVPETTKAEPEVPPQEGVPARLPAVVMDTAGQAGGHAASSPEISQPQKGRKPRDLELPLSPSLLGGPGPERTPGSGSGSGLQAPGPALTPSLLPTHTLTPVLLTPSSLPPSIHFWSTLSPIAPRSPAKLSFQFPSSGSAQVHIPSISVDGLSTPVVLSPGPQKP
How it was run: as §1

[3] = biological target: T3, GABPA (Homo sapiens, UniProt Q06546 1-454); details: protein: recombinant; tags: N-terminal GST; dsDNA, one strand shown
T3 sequence: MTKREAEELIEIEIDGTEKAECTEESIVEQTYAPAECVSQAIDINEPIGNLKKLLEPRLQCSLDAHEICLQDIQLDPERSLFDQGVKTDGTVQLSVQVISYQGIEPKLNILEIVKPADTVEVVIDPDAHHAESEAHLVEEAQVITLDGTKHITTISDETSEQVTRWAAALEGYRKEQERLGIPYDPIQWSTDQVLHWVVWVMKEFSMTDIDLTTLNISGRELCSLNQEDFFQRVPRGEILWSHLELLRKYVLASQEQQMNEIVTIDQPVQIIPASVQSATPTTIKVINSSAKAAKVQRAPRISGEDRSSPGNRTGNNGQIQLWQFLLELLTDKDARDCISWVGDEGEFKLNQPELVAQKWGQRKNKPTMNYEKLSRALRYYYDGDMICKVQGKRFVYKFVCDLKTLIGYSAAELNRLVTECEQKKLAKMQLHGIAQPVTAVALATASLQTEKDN
How it was run: as §1

[4] = biological target: T4, ERG (Homo sapiens, UniProt P11308 1-479); details: protein: recombinant; tags: N-terminal GST; dsDNA, one strand shown
T4 sequence: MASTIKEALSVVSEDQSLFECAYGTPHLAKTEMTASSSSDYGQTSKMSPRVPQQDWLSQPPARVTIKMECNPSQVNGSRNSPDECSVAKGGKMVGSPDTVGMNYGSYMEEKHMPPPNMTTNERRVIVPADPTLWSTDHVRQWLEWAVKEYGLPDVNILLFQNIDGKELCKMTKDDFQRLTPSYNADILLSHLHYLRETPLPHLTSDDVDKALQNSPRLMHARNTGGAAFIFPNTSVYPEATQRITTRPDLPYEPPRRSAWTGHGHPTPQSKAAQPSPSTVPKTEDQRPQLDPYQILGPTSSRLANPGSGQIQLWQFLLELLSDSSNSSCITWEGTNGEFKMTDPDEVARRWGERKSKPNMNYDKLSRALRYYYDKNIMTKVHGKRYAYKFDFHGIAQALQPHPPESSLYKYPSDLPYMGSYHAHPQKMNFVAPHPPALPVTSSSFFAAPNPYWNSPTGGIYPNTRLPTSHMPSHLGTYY
How it was run: as §1

[5] = biological target: ELF1 (Homo sapiens, UniProt P32519 1-619); details: protein: recombinant; tags: N-terminal GST; dsDNA, one strand shown
Chain of ELF1 (P32519 whole entry): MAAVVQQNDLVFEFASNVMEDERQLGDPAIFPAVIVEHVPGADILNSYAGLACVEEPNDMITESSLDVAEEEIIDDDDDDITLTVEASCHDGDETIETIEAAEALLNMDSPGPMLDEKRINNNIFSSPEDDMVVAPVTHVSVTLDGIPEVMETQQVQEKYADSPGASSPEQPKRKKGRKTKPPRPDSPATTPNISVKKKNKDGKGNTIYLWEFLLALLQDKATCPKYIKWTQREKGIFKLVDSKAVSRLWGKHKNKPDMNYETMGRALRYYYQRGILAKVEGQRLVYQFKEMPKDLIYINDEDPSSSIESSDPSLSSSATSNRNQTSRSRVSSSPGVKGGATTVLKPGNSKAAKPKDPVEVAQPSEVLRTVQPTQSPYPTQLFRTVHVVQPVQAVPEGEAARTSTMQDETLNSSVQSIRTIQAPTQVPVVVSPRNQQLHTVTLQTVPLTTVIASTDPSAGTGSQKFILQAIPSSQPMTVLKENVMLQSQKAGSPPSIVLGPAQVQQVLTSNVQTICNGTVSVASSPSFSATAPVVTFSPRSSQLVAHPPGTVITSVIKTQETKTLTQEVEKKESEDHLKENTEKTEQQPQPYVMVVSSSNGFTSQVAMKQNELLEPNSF
How it was run: as §1

[6] = biological target: T5, EHF (Homo sapiens, UniProt Q9NZC4 1-300); details: protein: recombinant; tags: N-terminal GST; dsDNA, one strand shown
T5 sequence: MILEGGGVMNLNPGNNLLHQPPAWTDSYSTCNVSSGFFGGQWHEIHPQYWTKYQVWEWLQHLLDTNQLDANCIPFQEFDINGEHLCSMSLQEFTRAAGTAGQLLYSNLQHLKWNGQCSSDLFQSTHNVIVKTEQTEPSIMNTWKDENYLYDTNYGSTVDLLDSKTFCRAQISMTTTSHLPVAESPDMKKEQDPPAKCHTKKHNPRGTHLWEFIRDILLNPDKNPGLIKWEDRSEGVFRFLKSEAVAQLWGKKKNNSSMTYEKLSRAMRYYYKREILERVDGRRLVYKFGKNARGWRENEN
How it was run: as §1

[7] = biological target: SPI1 (Homo sapiens, UniProt P17947 1-270); details: protein: recombinant; tags: N-terminal GST; dsDNA, one strand shown
How it was run: as §1

[8] = biological target: SPIB (Homo sapiens, UniProt Q01892 1-262); details: protein: recombinant; tags: N-terminal GST; dsDNA, one strand shown
Chain of SPIB (Q01892 whole entry): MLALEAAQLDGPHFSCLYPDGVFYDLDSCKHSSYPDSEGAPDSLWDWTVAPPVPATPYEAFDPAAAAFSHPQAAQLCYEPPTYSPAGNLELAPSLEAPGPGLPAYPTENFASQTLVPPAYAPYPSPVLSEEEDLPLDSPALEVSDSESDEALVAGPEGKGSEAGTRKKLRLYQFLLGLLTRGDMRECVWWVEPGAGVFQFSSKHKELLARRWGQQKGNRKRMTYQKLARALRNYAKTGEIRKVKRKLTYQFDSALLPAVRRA
How it was run: as §1

[9] = biological target: T6, ELK3 (Homo sapiens, UniProt P41970 1-407); details: protein: recombinant; tags: N-terminal GST; dsDNA, one strand shown
T6 sequence: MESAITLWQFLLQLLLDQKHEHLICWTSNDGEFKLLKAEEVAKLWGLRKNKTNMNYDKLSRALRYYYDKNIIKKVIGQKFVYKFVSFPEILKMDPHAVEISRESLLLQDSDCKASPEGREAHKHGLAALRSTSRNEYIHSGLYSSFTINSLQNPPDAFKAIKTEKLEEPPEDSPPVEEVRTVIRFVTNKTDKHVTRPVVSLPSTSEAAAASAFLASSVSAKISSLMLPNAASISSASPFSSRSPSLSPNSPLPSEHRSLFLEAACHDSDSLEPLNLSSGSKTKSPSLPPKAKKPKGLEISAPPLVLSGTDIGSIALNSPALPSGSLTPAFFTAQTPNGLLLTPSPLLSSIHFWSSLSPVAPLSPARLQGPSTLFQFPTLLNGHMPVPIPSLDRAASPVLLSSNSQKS
How it was run: as §1

[10] = biological target: T7, FEV (Homo sapiens, UniProt Q99581 1-238); details: protein: recombinant; tags: N-terminal GST; dsDNA, one strand shown
T7 sequence: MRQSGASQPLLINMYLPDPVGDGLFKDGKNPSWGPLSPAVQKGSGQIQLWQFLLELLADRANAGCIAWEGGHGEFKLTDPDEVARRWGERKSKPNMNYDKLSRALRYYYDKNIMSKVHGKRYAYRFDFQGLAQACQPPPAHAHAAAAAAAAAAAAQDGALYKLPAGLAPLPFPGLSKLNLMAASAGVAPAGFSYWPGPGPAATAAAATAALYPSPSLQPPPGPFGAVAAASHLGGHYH
How it was run: as §1

[11] = biological target: ETV5 (Homo sapiens, UniProt P41161 1-510); details: protein: recombinant; tags: N-terminal GST; dsDNA, one strand shown
Chain of ETV5 (P41161 whole entry): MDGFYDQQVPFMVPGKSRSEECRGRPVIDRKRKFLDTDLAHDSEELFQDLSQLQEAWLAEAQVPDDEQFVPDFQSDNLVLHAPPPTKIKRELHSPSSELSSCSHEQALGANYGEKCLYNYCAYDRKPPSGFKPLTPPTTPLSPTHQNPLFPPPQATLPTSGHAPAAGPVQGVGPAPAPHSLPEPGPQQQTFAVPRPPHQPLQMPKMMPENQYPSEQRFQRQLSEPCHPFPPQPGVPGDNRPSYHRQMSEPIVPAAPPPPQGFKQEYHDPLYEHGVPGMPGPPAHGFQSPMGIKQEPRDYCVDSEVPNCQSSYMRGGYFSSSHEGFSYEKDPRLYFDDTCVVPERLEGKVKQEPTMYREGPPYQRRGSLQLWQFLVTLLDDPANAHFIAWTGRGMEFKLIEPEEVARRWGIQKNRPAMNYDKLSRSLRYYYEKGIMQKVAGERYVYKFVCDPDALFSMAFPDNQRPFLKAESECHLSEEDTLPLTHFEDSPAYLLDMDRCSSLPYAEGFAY
How it was run: as §1

[12] = biological target: HSF1 (Homo sapiens, UniProt Q00613 1-529); details: protein: recombinant; tags: N-terminal GST; chain copies: 3; dsDNA, one strand shown
Chain of HSF1 (Q00613 whole entry): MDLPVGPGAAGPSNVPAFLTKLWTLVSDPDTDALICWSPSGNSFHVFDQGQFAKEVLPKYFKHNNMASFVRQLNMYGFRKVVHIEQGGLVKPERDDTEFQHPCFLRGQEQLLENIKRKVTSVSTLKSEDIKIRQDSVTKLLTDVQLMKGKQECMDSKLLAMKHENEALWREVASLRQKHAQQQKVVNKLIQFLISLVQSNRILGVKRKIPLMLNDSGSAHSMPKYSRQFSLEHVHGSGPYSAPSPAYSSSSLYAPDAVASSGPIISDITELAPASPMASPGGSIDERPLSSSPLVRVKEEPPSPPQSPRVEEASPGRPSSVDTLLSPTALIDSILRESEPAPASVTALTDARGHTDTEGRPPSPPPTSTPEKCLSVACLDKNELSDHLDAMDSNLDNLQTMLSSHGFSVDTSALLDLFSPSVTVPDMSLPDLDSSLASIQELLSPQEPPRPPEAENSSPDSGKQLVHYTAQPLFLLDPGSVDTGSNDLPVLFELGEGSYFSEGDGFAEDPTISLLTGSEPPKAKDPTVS
How it was run: as §1

[13] = biological target: T8, SPIC (Homo sapiens, UniProt Q8N5J4 1-248); details: protein: recombinant; tags: N-terminal GST; dsDNA, one strand shown
T8 sequence: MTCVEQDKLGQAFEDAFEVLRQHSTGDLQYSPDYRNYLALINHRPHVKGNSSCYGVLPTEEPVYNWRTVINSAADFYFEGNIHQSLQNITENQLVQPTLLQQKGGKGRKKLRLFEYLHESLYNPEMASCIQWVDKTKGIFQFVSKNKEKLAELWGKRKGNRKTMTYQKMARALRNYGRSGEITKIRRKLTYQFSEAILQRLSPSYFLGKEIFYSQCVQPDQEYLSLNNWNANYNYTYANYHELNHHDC
How it was run: as §1

[14] = biological target: ELF4 (Homo sapiens, UniProt Q99607 1-663); details: protein: recombinant; tags: N-terminal GST; dsDNA, one strand shown
Chain of ELF4 (Q99607 whole entry): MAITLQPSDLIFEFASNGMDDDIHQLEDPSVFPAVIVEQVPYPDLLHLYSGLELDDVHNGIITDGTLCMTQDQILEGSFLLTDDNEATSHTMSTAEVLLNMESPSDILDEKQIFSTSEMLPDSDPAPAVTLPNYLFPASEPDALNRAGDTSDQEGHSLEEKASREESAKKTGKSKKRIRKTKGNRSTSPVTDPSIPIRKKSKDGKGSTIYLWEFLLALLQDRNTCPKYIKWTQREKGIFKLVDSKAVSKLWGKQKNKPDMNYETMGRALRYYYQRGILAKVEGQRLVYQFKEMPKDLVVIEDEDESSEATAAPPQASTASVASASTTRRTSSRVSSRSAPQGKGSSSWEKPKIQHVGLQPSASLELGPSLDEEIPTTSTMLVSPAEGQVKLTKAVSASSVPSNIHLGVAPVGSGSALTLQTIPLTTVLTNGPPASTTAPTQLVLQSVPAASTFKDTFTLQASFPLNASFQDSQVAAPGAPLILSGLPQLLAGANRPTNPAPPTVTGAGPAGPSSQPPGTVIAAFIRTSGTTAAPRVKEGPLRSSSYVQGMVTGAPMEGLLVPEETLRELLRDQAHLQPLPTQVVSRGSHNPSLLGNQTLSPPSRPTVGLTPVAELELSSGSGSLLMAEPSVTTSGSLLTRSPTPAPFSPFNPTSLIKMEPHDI
How it was run: as §1

[15] = biological target: T9, ELK4 (Homo sapiens, UniProt P28324-2 1-405); details: protein: recombinant; tags: N-terminal GST; dsDNA, one strand shown
T9 sequence: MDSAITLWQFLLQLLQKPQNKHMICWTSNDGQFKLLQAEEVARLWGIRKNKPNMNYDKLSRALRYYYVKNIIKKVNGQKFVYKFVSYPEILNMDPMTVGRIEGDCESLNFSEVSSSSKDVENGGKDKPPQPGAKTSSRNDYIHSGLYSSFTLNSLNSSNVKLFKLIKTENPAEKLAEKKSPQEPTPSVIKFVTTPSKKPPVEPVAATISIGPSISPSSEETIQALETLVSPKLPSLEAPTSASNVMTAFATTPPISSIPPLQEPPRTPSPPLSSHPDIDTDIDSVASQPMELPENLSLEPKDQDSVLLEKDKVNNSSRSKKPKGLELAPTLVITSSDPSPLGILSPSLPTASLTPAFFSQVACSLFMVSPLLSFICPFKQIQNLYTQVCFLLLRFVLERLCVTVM
How it was run: as §1

[16] = biological target: T10, ETV2 (Homo sapiens, UniProt O00321 1-342); details: protein: recombinant; tags: N-terminal GST; dsDNA, one strand shown
T10 sequence: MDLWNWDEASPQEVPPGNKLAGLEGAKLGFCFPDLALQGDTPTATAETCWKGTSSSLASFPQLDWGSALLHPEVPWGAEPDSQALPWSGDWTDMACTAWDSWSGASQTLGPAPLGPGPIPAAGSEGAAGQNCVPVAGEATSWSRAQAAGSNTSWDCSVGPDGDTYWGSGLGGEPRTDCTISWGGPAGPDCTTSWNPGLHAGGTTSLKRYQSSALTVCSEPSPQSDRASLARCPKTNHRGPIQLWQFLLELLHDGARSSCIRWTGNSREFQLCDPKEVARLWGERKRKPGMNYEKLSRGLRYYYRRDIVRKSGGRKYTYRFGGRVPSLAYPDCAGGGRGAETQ
How it was run: as §1

[17] = biological target: T11, ELF3 (Homo sapiens, UniProt P78545 1-371); details: protein: recombinant; tags: N-terminal GST; dsDNA, one strand shown
T11 sequence: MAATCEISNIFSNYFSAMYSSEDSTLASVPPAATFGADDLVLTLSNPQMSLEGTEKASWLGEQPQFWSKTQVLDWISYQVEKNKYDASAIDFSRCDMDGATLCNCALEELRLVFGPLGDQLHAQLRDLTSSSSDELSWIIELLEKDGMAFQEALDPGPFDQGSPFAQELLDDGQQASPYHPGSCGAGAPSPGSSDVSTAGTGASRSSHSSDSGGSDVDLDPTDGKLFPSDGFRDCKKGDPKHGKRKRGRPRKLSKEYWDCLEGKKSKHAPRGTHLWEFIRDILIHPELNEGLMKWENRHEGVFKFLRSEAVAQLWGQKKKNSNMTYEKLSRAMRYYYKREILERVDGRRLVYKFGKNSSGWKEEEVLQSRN
How it was run: as §1

[18] = biological target: CRX (Homo sapiens, UniProt O43186 1-299); details: protein: recombinant; tags: N-terminal GST; dsDNA, one strand shown
Chain of CRX (O43186 whole entry): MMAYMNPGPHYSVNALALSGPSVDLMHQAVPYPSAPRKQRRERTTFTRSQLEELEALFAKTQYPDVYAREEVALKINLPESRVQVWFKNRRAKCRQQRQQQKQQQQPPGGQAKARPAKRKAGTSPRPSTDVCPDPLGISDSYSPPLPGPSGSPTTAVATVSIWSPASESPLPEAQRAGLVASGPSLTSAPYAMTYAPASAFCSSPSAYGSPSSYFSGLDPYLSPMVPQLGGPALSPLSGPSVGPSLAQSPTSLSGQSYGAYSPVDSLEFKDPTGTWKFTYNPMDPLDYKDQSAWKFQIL
How it was run: as §1

[19] = biological target: ETV1 (Homo sapiens, UniProt P50549 1-477); details: protein: recombinant; tags: N-terminal GST; dsDNA, one strand shown
Chain of ETV1 (P50549 whole entry): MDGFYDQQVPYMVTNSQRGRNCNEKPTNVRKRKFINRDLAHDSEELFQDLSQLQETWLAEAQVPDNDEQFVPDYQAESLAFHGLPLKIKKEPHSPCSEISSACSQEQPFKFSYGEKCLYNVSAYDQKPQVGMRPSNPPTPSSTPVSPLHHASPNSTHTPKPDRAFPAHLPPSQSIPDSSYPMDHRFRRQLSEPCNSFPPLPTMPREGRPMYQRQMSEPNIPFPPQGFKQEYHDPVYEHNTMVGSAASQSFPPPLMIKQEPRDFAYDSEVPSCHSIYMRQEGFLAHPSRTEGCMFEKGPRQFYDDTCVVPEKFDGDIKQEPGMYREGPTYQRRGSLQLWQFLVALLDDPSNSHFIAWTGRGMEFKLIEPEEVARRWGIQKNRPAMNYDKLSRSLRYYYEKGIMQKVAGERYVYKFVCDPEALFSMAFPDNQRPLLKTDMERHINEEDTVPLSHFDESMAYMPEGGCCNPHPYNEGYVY
How it was run: as §1

TTACCT
binding signal [1]: 1.12 fold enrichment (6-mer frequency, TF over GST control) | binding signal [2]: 1.19 fold enrichment (6-mer frequency, TF over GST control) | binding signal [3]: 1.32 fold enrichment (6-mer frequency, TF over GST control) | binding signal [4]: 1.17 fold enrichment (6-mer frequency, TF over GST control) | binding signal [5]: 1.19 fold enrichment (6-mer frequency, TF over GST control) | binding signal [6]: 1.31 fold enrichment (6-mer frequency, TF over GST control) | binding signal [7]: 1.19 fold enrichment (6-mer frequency, TF over GST control) | binding signal [8]: 1.4 fold enrichment (6-mer frequency, TF over GST control) | binding signal [9]: 1.22 fold enrichment (6-mer frequency, TF over GST control) | binding signal [10]: 1.26 fold enrichment (6-mer frequency, TF over GST control) | binding signal [11]: 1.35 fold enrichment (6-mer frequency, TF over GST control) | binding signal [12]: 1.45 fold enrichment (6-mer frequency, TF over GST control) | binding signal [13]: 1.01 fold enrichment (6-mer frequency, TF over GST control) | binding signal [14]: 1.21 fold enrichment (6-mer frequency, TF over GST control) | binding signal [15]: 1.32 fold enrichment (6-mer frequency, TF over GST control) | binding signal [16]: 1.32 fold enrichment (6-mer frequency, TF over GST control) | binding signal [17]: 1.2 fold enrichment (6-mer frequency, TF over GST control) | binding signal [18]: 2.09 fold enrichment (6-mer frequency, TF over GST control) | binding signal [19]: 1.32 fold enrichment (6-mer frequency, TF over GST control)
